The results in this text go back to PubChem BioAssay (NCI).

Molecules are shown by their SMILES. This is part of a sample that, as a whole, favours compounds with a hit. Of some 83,000 tested, about 20% had one in any assay.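 Growth was measured after 48 h exposure to one concentration of compound in 96-well plates. Values under 10 count as active.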 Unmarked numbers belong to inactive results. Active and inactive are the calls of the source.

This assay deals with NCI/ADR-RES ovarian. Put plainly: NCI-60 one-dose screen, 48 h (100 = growth as untreated, 0 = no growth, -100 = all killed). The settings on record: 10 µM unless noted. As for the experimental part: Growth inhibition of the NCI/ADR-RES human […] tumor cell line is measured as a screen for anti-cancer activity. Cells are grown in 96 well plates and exposed to the test compound for 48 hours. Compounds are tested at a single concentration, which is 10^-5 M for most compounds. The reported endpoint is percent growth (GI% or GIPRCNT), where numbers from 0 - 100% represent growth inhibition, and numbers from -100% - 0 represent cell death. For example, a value of 40 represents 60% growth inhibition. A value of 0 means no net growth occurred over the course of the experiment. A value of -40 indicates 40% of cells at the beginning of the experiment died by the end of the experiment. A value of -100 means all cells are dead at the end of the experiment.
NCI-60 Human Tumor Cell Lines Screen was performed using the standard one-dose NCI protocol, which is described in more detail at https://dtp.cancer.gov/discovery_development/nci-60/default.htm.
Compounds with GIPRCNT values below 10 were considered active. Activity score was based on GIPRCNT using the following formula: […]
Score is 0 for GIPRCNT values of 100 or above, 50 for GIPRCNT values of 0, and 100 for GIPRCNT values of -100.
For `Cc1ccc(C(=O)NCCCNc2nccc(-n3ccc4cccnc43)n2)cc1`, the growth is 92.3%.
For `CCOC(=O)c1ccc2c(c1)nc(-c1ccc(OCc3ccccc3)c(OC)c1)n2-c1cc(C(C)(C)C)[nH]n1`, the growth was 89.1%.
As for `COc1ccc(-c2cn(-c3cccc(C(=O)/C=C/c4cc(OC)c(OC)c(OC)c4)c3)c(=O)[nH]2)cc1OC`, the figure is 90.7%.
Consider `COP(=O)(OC)/C(=N\NS(=O)(=O)c1ccc(C)cc1)c1ccccc1`, for which the growth is 95.8%.
On to `Nc1cc2c(cc1C(=O)c1cccc(F)c1)OCCO2`, for which the growth is 97.9%.
As for `Brc1cccc(-c2cc(-c3ccc4nccnc4c3)[nH]n2)c1`, the figure is 2.03% [25 µM] (active).
As for `Cc1ccc(S(=O)(=O)/C(=C\c2ccc(Cl)cc2)C(=O)c2ccccc2)cc1`, the figure is 104%; as for `Nc1cccc(-c2nc3sccn3c2-c2ccnc(NCCNS(=O)(=O)c3ccc(C(F)(F)F)cc3)n2)c1`, 71.5%; as for `O=C1c2c(Cl)c(Cl)c(Cl)c(Cl)c2C(=O)C2(Cl)CC=CCC12Cl` (stereo not given), 32.7%.
On to `COc1ccc(C(=O)N2NC(=O)/C(=C/c3cn(-c4ccccc4)nc3-c3ccccc3)N=C2c2ccccc2)cc1`, for which the growth is 106%.
For `COC(=O)c1cc(=O)nc(N/N=C/c2ccco2)s1`, the growth is 104%.
Take `O=S(=O)(NCCCNc1nccc(-n2ccc3cccnc32)n1)c1ccc(Br)cc1`: the growth is 101%.
As for `COc1cc(-c2nc(N=Nc3c(O)[nH]c4ccc(Br)cc34)[nH]c(=O)c2C#N)cc(OC)c1OC`, the figure is 102%; as for `Cn1ccc(Nc2nccc(Oc3ccc(C(=O)Nc4cccc(F)c4)c(Cl)c3)n2)c1`, 96.6%.
Consider `COc1cc(NC(N)=NCCC(C)(C)c2ccc(C(F)(F)F)cc2)ncc1C#N`, for which the growth is 24.3%.
As for `NC(=N\N=C/c1ccc(O)cc1)/C(N)=N\N=C/c1ccc(O)cc1`, the figure is 58.5%; as for `COc1ccc2c(c1)[nH]c(=O)c1c3cccc(F)c3cn21`, 15.8%; as for `COc1ccc(C(=O)c2cc(OC)c3c(c2)OCO3)cc1O`, 2.68% (active).
Then `COc1ccc(CN2CCc3c(Sc4ccccc4)nc(N)nc3C2=O)c(OC)c1`, with 49.7%; and `CN(C)CCOC(=O)Nc1ccccc1Cl`, with 105%; and `Cc1ccc(S(=O)(=O)NCCNc2nccc(-c3c(-c4cccc(N)c4)nc4sccn34)n2)cc1`, with 90.8%.
Then `CC(C)(C)n1cc(-c2ccnc(NCCNS(=O)(=O)c3ccc(Cl)cc3)c2)c(-c2cccc(O)c2)n1`, with 68.2%; and `CCCCN(CCCC)c1ccc(C(=N)c2ccc(N(CCCC)CCCC)cc2)cc1`, with -87.5% (active).
In the case of `O=c1[nH]c(-c2ccccc2)nc(CN2CCCCC2)c1O`, the growth was 100%.
Then `CCOC(=O)C1CCNC(=O)C1=O` (stereo not given), with 105%; and `CC1CN(c2oc(-c3ccccc3)nc2C#N)CC(C)O1` (stereo not given), with 107%; and `CCN(CC)c1ccc(N=O)cc1`, with 52%.
For the compound `CCCCNC(=O)Oc1ccc(/C(=C(\C)c2ccccc2)c2ccc(OCCN(CC)CC)cc2)cc1`, the growth is 84.4%.
As for `COc1ccc(Nc2ncccc2C(=O)NCc2cn(Cc3cccc(Oc4ccccc4)c3)nn2)cc1`, the figure is 16.3%; as for `O=[N+]([O-])c1cnc(Sc2ccncn2)s1`, 67%; as for `O=C(CSC1CCc2ccccc21)N/N=C/c1ccccc1O` (stereo not given), 24.1%.
Regarding `Fc1ccc(CNCCNc2ncnc3c2cnn3-c2ccccc2)cc1`, the growth is 95.8%.
Then `Nc1ccc(C(=O)CSc2nc3ccccc3[nH]2)cc1`, with 99.3%; and `S=C(S)NCCc1c[nH]c2ccccc12`, with 101%.
Then `Cc1ccc(NS(=O)(=O)c2cc(C)ccc2C)cc1`, with 2.96% (active).
Turning to `CC(C)CC1NC(C)(C)CO1` (stereo not given), the growth is 104%.
As for `N/C(=N\C(N)=N\c1nc2ccccc2s1)c1cccc(Br)c1`, the figure is 73.6%; as for `C=C1C(=O)O[C@H]2[C@H]1CC/C(Cn1cc(-c3cccc(Cl)c3)nn1)=C\CC[C@@]1(C)O[C@@H]21`, 10.7%.
Then `CC1CCC(C)N(C)C1` (stereo not given), with 107%; and `CCN(CC)CCCC(C)Nc1c2ccc(Cl)cc2nc2cc(OC)c(OC)cc12` (stereo not given), with 28.8%.
